Compound activity: PubChem, Broad Institute
Most compounds without a hit are left out; they make up all but 4% or so of the library.
MLL AF4-AF9 inh: blocks AF4 peptide binding to human AF9 | P42568 | AlphaScreen, biotin-AF4 peptide binding to FLAG-AF9 | inhibition, % at 10 µM | 0.47% of 350,000 active | AID 651704;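 active means every replicate reaching a set inhibition limit, whatever the replicate mean, cut at about 25% in these data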
DENV2 CPE: DENV2-induced cell death inhibition; DENV2-infected cells, cytopathic effect rescue, plate reader; 1.7% of 350,000 active; CPE inhibition, % at 9.99 µM; in the data active means CPE inhibition above about 20%, passing the limit was not always enough; tested in BHK-21 cells
FGF22 binding: FGF22 (human) thermal shift binding; Q9HCT0; recombinant FGF22 thermal shift, SYPRO orange fluorescence; percent of sucrose octasulfate shift, DMSO zero; activity (Tm shift, normalised), % at 9.99 µM; 1.5% of 340,000 active;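 active means mean Tm shift, scaled 0 neutral to 100 positive control, at about 1.3% or above, every replicate too, limit read from the data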
RAD52 inh: RAD52 (human) annealing inhibition. P43351. recombinant RAD52 DNA annealing, FRET fluorescence. inhibition, % at 18.7 µM. AID 651710. 0.46% of 360,000 active;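 active means every replicate showing at least 50% inhibition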
ERAP1 HTS inh: inhibitors of human ERAP1 aminopeptidase. Q9NZ08. recombinant ERAP1, Leu-AMC fluorescence, 60 min. inhibition, % at 10.7 µM. 0.15% of 340,000 active. AID 652197;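 active means mean replicate inhibition of at least 30%, or all replicates individually reaching that 30% level; inactive means mean below 30% and not every replicate reaching it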
Target sequence (Q9NZ08 whole entry, looked up): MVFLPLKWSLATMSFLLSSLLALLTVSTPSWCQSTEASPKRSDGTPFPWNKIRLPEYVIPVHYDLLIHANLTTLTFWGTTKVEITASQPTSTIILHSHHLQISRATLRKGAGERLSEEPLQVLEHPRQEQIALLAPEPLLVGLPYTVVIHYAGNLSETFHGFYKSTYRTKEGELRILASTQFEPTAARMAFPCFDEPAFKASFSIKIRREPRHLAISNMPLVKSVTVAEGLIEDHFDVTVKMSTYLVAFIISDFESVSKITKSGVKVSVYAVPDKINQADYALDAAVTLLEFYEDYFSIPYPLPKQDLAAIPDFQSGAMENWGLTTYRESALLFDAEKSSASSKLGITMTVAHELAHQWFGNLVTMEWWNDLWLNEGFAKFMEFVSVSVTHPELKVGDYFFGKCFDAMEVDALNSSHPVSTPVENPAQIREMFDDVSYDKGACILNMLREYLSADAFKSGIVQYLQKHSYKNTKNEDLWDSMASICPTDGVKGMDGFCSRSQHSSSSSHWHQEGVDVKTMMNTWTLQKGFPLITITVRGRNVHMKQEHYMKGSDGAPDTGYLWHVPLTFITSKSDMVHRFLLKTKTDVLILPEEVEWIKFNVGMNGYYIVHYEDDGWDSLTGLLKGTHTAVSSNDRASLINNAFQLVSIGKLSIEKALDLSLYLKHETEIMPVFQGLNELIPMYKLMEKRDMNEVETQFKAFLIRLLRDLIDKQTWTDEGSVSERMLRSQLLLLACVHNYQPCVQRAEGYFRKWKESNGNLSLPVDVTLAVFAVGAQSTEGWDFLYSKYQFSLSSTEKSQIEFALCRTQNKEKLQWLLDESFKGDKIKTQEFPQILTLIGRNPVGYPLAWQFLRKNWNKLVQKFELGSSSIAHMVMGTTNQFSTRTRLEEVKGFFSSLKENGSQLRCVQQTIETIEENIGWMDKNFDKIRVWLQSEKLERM
Numbers stand for hits.

Screening CCC(=O)N[C@@H]1CC[C@@H](CCn2cc(CN(C)C)nn2)O[C@H]1CO returned MLL AF4-AF9 inh inactive, DENV2 CPE inactive, FGF22 binding inactive, RAD52 inh inactive and ERAP1 HTS inh inactive.
Screening C[C@@H]1CCCCO[C@@H](CN(C)C(=O)Nc2ccc(C(F)(F)F)cc2)[C@H](C)CN([C@H](C)CO)C(=O)c2cc(NS(=O)(=O)c3ccc(F)cc3)ccc2O1 returned MLL AF4-AF9 inh inactive, DENV2 CPE 69, FGF22 binding inactive, RAD52 inh inactive and ERAP1 HTS inh inactive.
`CC(=O)Nc1cccc(OCCCNC(=O)c2ccc(C(C)(C)C)cc2)c1` gave MLL AF4-AF9 inh inactive, DENV2 CPE 31.4, FGF22 binding inactive, RAD52 inh inactive and ERAP1 HTS inh inactive.
Screening COC(=O)C[C@H]1CC[C@H]2[C@@H](COc3ccc(NC(=O)Nc4ccc(C#N)cc4)cc3C(=O)N2C)O1 returned MLL AF4-AF9 inh inactive, DENV2 CPE inactive, FGF22 binding inactive, RAD52 inh inactive and ERAP1 HTS inh inactive.
Screening Cc1ccccc1/C=N/Nc1nc2ccccc2[nH]1 returned MLL AF4-AF9 inh inactive, DENV2 CPE inactive, FGF22 binding inactive, RAD52 inh inactive and ERAP1 HTS inh inactive.
`O=C(O)C1CCC(Cn2c(SCc3cc(=O)n4cc(Br)ccc4n3)nc3ccsc3c2=O)CC1` (stereo not drawn) gave MLL AF4-AF9 inh inactive, DENV2 CPE inactive, FGF22 binding inactive, RAD52 inh inactive and ERAP1 HTS inh inactive.
CCCN1C[C@@H](C)[C@@H](OC)CN(C)C(=O)c2ccc(NC(=O)c3cnccn3)cc2OC[C@@H]1C was read as MLL AF4-AF9 inh inactive, DENV2 CPE 22.1, FGF22 binding inactive, RAD52 inh inactive and ERAP1 HTS inh inactive.
Screening CC1CCC(C(C)C)C(OC(=O)Cn2c(-c3ccc(Cl)cc3)[n+](C)c3ccccc32)C1 (stereo not drawn) returned MLL AF4-AF9 inh inactive, DENV2 CPE inactive, FGF22 binding inactive, RAD52 inh inactive and ERAP1 HTS inh 31.0.
`O=C(CCCCCCCCC(=O)N/N=C/c1ccco1)N/N=C/c1ccco1` gave MLL AF4-AF9 inh inactive, DENV2 CPE inactive, FGF22 binding 43, RAD52 inh inactive and ERAP1 HTS inh inactive.
`C[C@@H]1CN([C@@H](C)CO)C(=O)c2cc(C#Cc3ccccc3)cnc2O[C@@H]1CN(C)C(=O)C1CC1` gave MLL AF4-AF9 inh inactive, DENV2 CPE inactive, FGF22 binding inactive, RAD52 inh inactive and ERAP1 HTS inh inactive.
`O=C(C[C@@H]1C=C[C@@H](NS(=O)(=O)c2ccccc2F)[C@@H](CO)O1)NCCCN1CCOCC1` gave MLL AF4-AF9 inh inactive, DENV2 CPE inactive, FGF22 binding inactive, RAD52 inh inactive and ERAP1 HTS inh inactive.
`COc1ccc(NS(=O)(=O)c2ccc3c(c2)[C@H]2C=CC[C@H]2[C@@H](c2ccc(C(=O)O)cc2)N3)cc1` gave MLL AF4-AF9 inh inactive, DENV2 CPE inactive, RAD52 inh inactive and ERAP1 HTS inh 32.
Screening CCOC(=O)C(C)Sc1nc2c(c(-c3cccs3)c1C#N)CCC2 (stereo not drawn) returned MLL AF4-AF9 inh inactive, DENV2 CPE inactive, FGF22 binding inactive, RAD52 inh inactive and ERAP1 HTS inh inactive.
For C[C@@H]1CN([C@H](C)CO)C(=O)c2cccc(NC(=O)C3CCOCC3)c2O[C@@H]1CN(C)Cc1ccc(C(=O)Nc2ccccc2N)cc1 the results were MLL AF4-AF9 inh inactive, DENV2 CPE 47, FGF22 binding inactive, RAD52 inh inactive and ERAP1 HTS inh inactive.
Screening C[C@H](CO)N1C[C@H](C)[C@@H](CN(C)S(=O)(=O)c2ccccc2)OCCCC[C@H](C)Oc2ccc(NS(=O)(=O)c3ccc(Cl)cc3)cc2C1=O returned MLL AF4-AF9 inh inactive, DENV2 CPE inactive, FGF22 binding inactive, RAD52 inh inactive and ERAP1 HTS inh inactive.
`O=C(C[C@@H]1CC[C@@H]2[C@H](COC[C@@H](O)CN2S(=O)(=O)c2ccc(F)cc2)O1)NCC1CCCCC1` gave MLL AF4-AF9 inh inconclusive, DENV2 CPE inactive, FGF22 binding inactive, RAD52 inh 71.2 and ERAP1 HTS inh inactive.
C=CCN1C(=O)c2ccccc2Sc2ccc(C(=O)NCC(OC)OC)cc21 was read as MLL AF4-AF9 inh inactive, DENV2 CPE 29, FGF22 binding inactive, RAD52 inh inactive and ERAP1 HTS inh inactive.
For CCCCCCCCCCOC(=O)Cn1c(COc2ccccc2C)[n+](C)c2ccccc21 the results were RAD52 inh 82.9 and ERAP1 HTS inh 32.9.
C[C@H](CO)N1C[C@H](C)[C@@H](CN(C)S(=O)(=O)c2ccc(Cl)cc2)OCCCC[C@H](C)Oc2ccc(NC(=O)Nc3ccc(C(F)(F)F)cc3)cc2C1=O was read as DENV2 CPE 36.5 and FGF22 binding inactive.
`O=C(Cn1cc(Br)ccc1=O)Nc1ccc2c(c1)OCO2` gave MLL AF4-AF9 inh inactive, DENV2 CPE inactive, FGF22 binding inactive, RAD52 inh inactive and ERAP1 HTS inh inactive.
Screening CCCNC(=O)C[C@@H]1CC[C@@H]2[C@H](COc3ccc(NC(=O)NCC)cc3C(=O)N2C)O1 returned MLL AF4-AF9 inh inactive, DENV2 CPE inactive, FGF22 binding inactive, RAD52 inh inactive and ERAP1 HTS inh inactive.
`C[C@H](CO)N1C[C@H](C)[C@H](CN(C)Cc2ccc(C(=O)Nc3ccccc3N)cc2)Oc2c(NC(=O)Nc3ccc(F)cc3)cccc2C1=O` gave MLL AF4-AF9 inh inactive, DENV2 CPE 36, FGF22 binding inactive, RAD52 inh inactive and ERAP1 HTS inh inactive.
N#Cc1nc(COc2ccccc2)oc1N1CCCCCC1 was read as MLL AF4-AF9 inh 26.9, DENV2 CPE inactive, FGF22 binding inactive, RAD52 inh inactive and ERAP1 HTS inh inactive.
For CN1C(=O)c2cc(NC(=O)c3ccc(F)c(F)c3)ccc2OC[C@H]2O[C@H](CC(=O)N[C@H]3CCN(Cc4ccccc4)C3)CC[C@@H]21 the results were MLL AF4-AF9 inh inactive, DENV2 CPE inactive, FGF22 binding inactive, RAD52 inh inactive and ERAP1 HTS inh inactive.
Screening c1ccc2nc(SCc3cn4ccccc4n3)cnc2c1 returned MLL AF4-AF9 inh inactive, DENV2 CPE inactive, FGF22 binding 43, RAD52 inh inactive and ERAP1 HTS inh inactive.
For CC(C)CC#Cc1ccc([C@@H]2[C@H](CO)N3CCCCN(S(=O)(=O)Cc4ccccc4)C[C@@H]23)cc1 the results were MLL AF4-AF9 inh inactive, DENV2 CPE 23, FGF22 binding inactive, RAD52 inh inactive and ERAP1 HTS inh inactive.
CO[C@@H](CN(C)S(=O)(=O)c1ccc(Cl)cc1)[C@@H](C)CN([C@@H](C)CO)S(=O)(=O)c1cccc(Cl)c1 was read as MLL AF4-AF9 inh inactive, DENV2 CPE inactive, FGF22 binding inactive, RAD52 inh inactive and ERAP1 HTS inh inactive.
Screening CCN1CCN(CC(=O)c2cc(Cl)ccc2Cl)CC1 returned MLL AF4-AF9 inh inactive, DENV2 CPE inactive, FGF22 binding 43, RAD52 inh inactive and ERAP1 HTS inh inactive.
For COc1ccc2c3c([nH]c2c1)[C@H](CO)N(C(=O)C1CC1)CC31CN(Cc2nccs2)C1 the results were MLL AF4-AF9 inh inactive, DENV2 CPE inactive, FGF22 binding inactive, RAD52 inh inactive and ERAP1 HTS inh inactive.
`CC(C)CC#Cc1ccc([C@@H]2[C@@H](CO)N3CCCCN(S(=O)(=O)Cc4ccccc4)C[C@@H]23)cc1` gave MLL AF4-AF9 inh inactive, DENV2 CPE 22, FGF22 binding inactive, RAD52 inh inactive and ERAP1 HTS inh inactive.
